Test results taken from PubChem BioAssay AID504850 (National Center for Advancing Translational Sciences (NCATS), 2011).
Screen size: about 2,300 compounds; about 1,200 (52%) were called active. Another 34% or so got no clear call; they are omitted. Calls come from the whole dose curve; as a rule, active = well fitted inhibition curve with a large enough effect; inconclusive = small, poorly fitted or top-dose-only effect, or effect the other way; inactive = no such curve, though single readings can be large or run the other way. The set was probably picked from earlier hits. Some of the results follow.

Experiment: Confirmation screen for delayed death inhibitors of the malarial parasite plastid, 48 hour incubation; note: nearly all actives have a fitted effect of over 65% in size
Conditions: P. falciparum-infected erythrocytes, luciferase growth; series mostly up to 28.7 µM; activity change, negative = inhibition: at the top concentration
In short: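 Single-generation (48 h, 37 C) exposure of integrated firefly luciferase-reporter P. falciparum in red cells, 0.1% parasitemia at 2% hematocrit, Albumax-supplemented RPMI. Falling luciferase signal marks parasite growth inhibition.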
% is set by controls: 0 for no effect and ±100 for the full control effect; potency is the fitted concentration of half-maximal effect.

Compound | Potency | activity change, negative = inhibition
Cc1ccc(/C=N/NC(=O)CSc2nc3ccccc3c(=O)n2-c2ccccc2C)s1 | 11.2 µM (active) | 
COc1ccc(CN2CCN(Cc3cc4ccccc4o3)CC2CCO)cc1C (centres undefined) | 14.1 µM (active) | 
COc1ccc(NC(=O)CCCn2cc([N+](=O)[O-])cn2)cc1 |  | -1.74% (inactive)
CCOc1ccc(CCNC(=O)COC(=O)c2ccc(C)s2)cc1OCC | 10 µM (active) | 
COc1ccc(C)cc1-n1c(SCC(=O)Nc2cc(C)on2)nc2sc(C)c(C)c2c1=O | 2.51 µM (active) | 
Cn1nnnc1Sc1ncnc2scc(-c3cccc(S(C)(=O)=O)c3)c12 | 12.6 µM (active) | 
CC(C)C[C@@H](CN=[N+]=[N-])N1CCN(C)CCC1=O |  | -2.87% (inactive)
Cc1ccc(S(=O)(=O)C2(C(=O)N3CCCCCC3)CC2)cc1 |  | -19.3% (inactive)
CCCC1O[C@@H]2CC3C4CCC5=CC(=O)C=C[C@]5(C)C4C(OC(C)=O)C[C@]3(C)[C@]2(C(=O)COC(C)=O)O1 (some centres undefined) | 7.08 µM (active) | 
CSc1ccc(CNC(=O)C(C)n2nc(C)c3c(C)n(-c4ccccc4)nc3c2=O)cc1 (centres undefined) | 14.1 µM (active) | 
CC(CCc1ccccc1)NC(=O)COC(=O)c1ccc(S(C)(=O)=O)c([N+](=O)[O-])c1 (centres undefined) |  | -31.9% (inactive)
O=C(CSc1nc2c(sc3ccccc32)c(=O)n1-c1ccccc1)NCc1ccco1 | 11.2 µM (active) | 
COc1ccc(Nc2cccc(Cl)c2)c(C(=O)O)c1 |  | -15.3% (inactive)
COc1ccc(CN2CCN(C(=O)c3ccc(CNS(=O)(=O)c4ccc(C)cc4)cc3)CC2)c(OC)c1OC | 12.6 µM (active) | 
COc1cc(/C=C2\COC/C(=C\c3cc(OC)c(OC)c(OC)c3)C2=O)cc(OC)c1OC | 2.82 µM (active) | 
COc1ccc(S(=O)(=O)N/N=C(/C)c2ccco2)cc1 |  | -6.45% (inactive)
COc1ccccc1CN1CCCC(CN(CCN(C)C)C(=O)c2ccc(C)cc2)C1 (centres undefined) | 15.8 µM (active) | 
Cc1ccc(-n2ncc3c2CC(C)(C)CC3NC(=O)c2c(C)noc2C)cc1 (centres undefined) | 11.2 µM (active) | 
CCOc1ccc(-c2cc(C(=O)O)c3ccccc3n2)c(OCC)c1 |  | -18.3% (inactive)
CCC(C)(C)NC(=O)C(c1cccc(OC)c1OC)N(CC(C)C)C(=O)CCC(=O)Nc1cc(C)on1 (centres undefined) | 10 µM (active) | 

Compound | Potency | activity change, negative = inhibition
Cc1[nH]c(=O)c(C(=O)/C=C/c2ccccc2F)c2c1CCCC2 | 7.08 µM (active) | 
CC1CN(C(=O)N2c3ccccc3Sc3ccccc32)CC(C)O1 (centres undefined) | 14.1 µM (active) | 
Cc1cc(=O)oc2c3c(cc(OCC(=O)Nc4cccnc4)c12)OC(C)(C)CC3 | 3.98 µM (active) | 
C/C=C(\C)C(=O)NCCN1C2=NC[C@H](Cc3ccccc3)N2C[C@H]1Cc1ccc(O)cc1 | 11.2 µM (active) | 
O=C1C2CCCN2C(c2ccccc2)N1c1ccc(Cl)cc1 (centres undefined) |  | -19.3% (inactive)
C=CCNC(=O)CSc1nc2sc3c(c2c(=O)n1CCCOC)CCC3 | 12.6 µM (active) | 
O=C(Oc1nsnc1N1CCCCC1)N1CCOCC1 | 12.6 µM (active) | 
CCOc1c(Cl)cc(C(=O)Nc2ccccc2C(=O)O)cc1Cl |  | -9.43% (inactive)
NC(=O)c1ccc(NC(=O)C#Cc2ccccc2)cc1 | 5.01 µM (active) | 
OC1CCN(c2c3c(nc4cc(-c5ccc(Cl)cc5)nn24)CCC3)CC1 | 7.08 µM (active) | 
CCN1C(=O)[C@@H]2[C@@H](c3ccc(SC4CCCCC4)c(OC)c3)N3CCC[C@@]3(C(=O)OC)[C@@H]2C1=O | 5.01 µM (active) | 
CC(=O)N1CCc2cc(S(=O)(=O)NCCC(=O)N3CCN(c4ccccn4)CC3)ccc21 | 11.2 µM (active) | 
CC1=CC(C)(C)N2C(=O)C3(NCCc4c3[nH]c3ccccc43)c3cc(C)cc1c32 (centres undefined) | 14.1 µM (active) | 
COc1cc(/C=C/C(=O)c2ccc(O)cc2)ccc1OCC#N | 12.6 µM (active) | 
Cc1ccc(C(=O)NCCc2nnc3ccc(SCC(=O)NCc4ccc(F)cc4)nn23)cc1 | 10 µM (active) | 
Cc1ccc(C(=O)NC2CCCC2)cc1S(=O)(=O)N1CCCCC1 | 11.2 µM (active) | 
CC(=O)NCCC(=O)Nc1cc(S(=O)(=O)N2CCOCC2)ccc1Oc1ccccc1 | 11.2 µM (active) | 
O=C(N1CCOCC1)N1c2ccccc2Sc2ccccc21 |  | -18.4% (inactive)
O=C(CCN1CCN(c2ccc(F)cc2)CC1)Nc1ccccc1F |  | -14.3% (inactive)
